# Results reported in ChEMBL document CHEMBL3433997, “St. Jude Leishmania screening dataset” (2016).
# Where “and” joins values, the source holds several entries; their conditions need not be identical. Identical values can stand only once.
# How the values were obtained:
# Format in all cases: functional
# [1] = molecular target: Solute carrier family 2, facilitated glucose transporter member 1 (Homo sapiens) (UniProt P11166); assay: ST_JUDE_LEISH: Cytotoxicity at 2uM final concentration against transgenic Leishmania Mexicana promastigotes LmGLUT1 that are glucose transport deficient and complemented with the human glucose transporter GLUT1. Activity is measured by DNA content using SYBR green in vitro
# [2] = molecular target: Hexose transporter 1 (Plasmodium falciparum) (UniProt O97467); assay: ST_JUDE_LEISH: Cytotoxicity at 2uM final concentration against transgenic Leishmania Mexicana promastigotes LmPfHT that are glucose transport deficient and complemented with the Plasmodium falciparum hexose transporter. Activity is measured by DNA content using SYBR green in vitro
# [3] = molecular target: Glucose transporter (Leishmania mexicana) (UniProt O61059); assay: ST_JUDE_LEISH: Cytotoxicity at 2uM final concentration against transgenic Leishmania Mexicana promastigotes LmGT2 that are glucose transport deficient and complemented with the L. Mexicana glucose transporter 2. Activity is measured by DNA content using SYBR green in vitro
# Sequence of Solute carrier family 2, facilitated glucose transporter member 1 (Homo sapiens) (P11166 whole entry): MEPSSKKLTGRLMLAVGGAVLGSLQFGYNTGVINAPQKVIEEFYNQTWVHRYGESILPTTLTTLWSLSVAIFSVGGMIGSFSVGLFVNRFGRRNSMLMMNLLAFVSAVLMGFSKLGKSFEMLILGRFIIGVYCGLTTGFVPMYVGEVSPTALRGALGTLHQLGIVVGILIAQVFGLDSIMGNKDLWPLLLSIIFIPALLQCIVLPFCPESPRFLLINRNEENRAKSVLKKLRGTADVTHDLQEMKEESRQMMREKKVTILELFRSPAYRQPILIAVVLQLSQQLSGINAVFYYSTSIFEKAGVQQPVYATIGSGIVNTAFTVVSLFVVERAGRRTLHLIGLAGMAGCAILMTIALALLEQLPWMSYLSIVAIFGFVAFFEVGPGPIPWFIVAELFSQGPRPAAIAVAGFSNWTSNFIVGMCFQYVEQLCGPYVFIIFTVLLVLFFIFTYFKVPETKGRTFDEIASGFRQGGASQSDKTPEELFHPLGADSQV
SMILES,inhibition [1],inhibition [2],inhibition [3]
COc1ccc(-c2cnc3[nH]cc(-c4ccc(CCC(=O)O)cc4)c3c2)cn1,5.06%,4.52%,6.38%
Cc1cnc(C(=O)Nc2cccc(-c3ccc(-c4nc5cc(C(F)(F)F)ccc5[nH]4)s3)c2)cn1,8.07%,5.21%,6.71%
COc1cc2nc(NC3CCN(Cc4ccccc4)CC3)nc(N)c2cc1OC,3.62%,2.22%,13%
CNc1ccc(CNCc2cccc(-c3ccc(-c4nc5cccc(C)c5[nH]4)s3)c2)cc1,8.15%,5%,6.79%
COc1cc2nc(N3CCC(CNC(=O)c4ccc(-c5ccc(C(=O)N(C)C)cc5)c(OCCO)c4)CC3)nc(N)c2cc1OC,2.82%,3.22%,2.26%
CCc1c(C)nc2nc(Cc3cccc(F)c3)nn2c1N1CCN(c2ccccn2)CC1,14.9%,12%,9.56%
CCN1CCC(N(CCCCCCCCc2ccc(C(F)(F)F)cc2)C(=O)Cn2c(CCc3cccc(F)c3F)cc(=O)c3ccccc32)CC1,8.91%,9.52%,4.76%
O=S(=O)(Nc1ccc2nccc(N3CCNCC3)c2c1)c1ccc2c(Cl)cccc2c1,0.28%,-0.67%,-0.37%
COc1ccc(NC(=O)[C@H](Cc2ccccc2)Nc2cc(C)nc(NCC3CCCCC3)n2)cc1,1.62%,2.59%,0.65%
CCCc1cn2c3c(cc(C(=O)N[C@@H](Cc4ccccc4)[C@H](O)CNC4CCCCC4)cc13)N(C)S(=O)(=O)CC2,1.94%,2.85%,1.49%
Cc1nc(-c2ccc3c(c2)CCN(CCC2CCC(NC(=O)c4cc5cccc(Cl)c5[nH]4)CC2)CC3)no1 (stereo unspecified),0.58%,7.07%,6.97%
Oc1ccc2ccccc2c1CNC1CCCCCC1,0.85%,1.51%,1.96%
O=C(NC1CC1)c1ccc(Cn2c(SCc3cccc([N+](=O)[O-])c3)nc3ccccc3c2=O)cc1,1.19%,0.54%,0.2%
CN(C)c1ccc(Br)c(Br)c1,3.2%,4.63%,-1.28%
CCCc1cc(NC2CCN(C)CC2)nc(Nc2cccc(OC)c2)n1,8.68%,6.18%,6.84%
COCCn1c(Sc2ncnc3sccc23)nc2ccccc21,0.98%,2.13%,1.8%
O=C(Cc1cccs1)NCC(c1ccccc1Cl)c1c[nH]c2ccccc12 (stereo unspecified),2.89%,0.74%,1.14%
N#Cc1ccc(-c2ccc(C(=O)NCCCCN3CCC(c4cn(CCO)c5ccccc45)CC3)cc2)cc1,-0.57%,-0.13%,0.2%
COc1ccc2nccc(N3CCN(CCNCc4ccc5c(n4)NC(=O)CO5)CC3)c2n1,11.2%,9.11%,10.1%
C=C[C@H]1CN2CC[C@H]1C[C@H]2[C@H](O)c1ccnc2ccc(OC)cc12,7.23% and -4.42% and 0.77%,6.11% and -3.17% and 2.26%,-0.01% and 5.72% and -2.15%
COC(=O)c1cc(/C(C)=N/Nc2nc3ccccc3[nH]2)ccc1O,4.85%,5.41%,1.77%
CCN(CC)CCCC(C)Nc1c(-c2ccc(C)cc2)cnc2ccccc12 (stereo unspecified),9.89%,7.44%,8.1%
CC(C)CNC(=O)c1cncc(-c2ccc(CNCCCc3ccccc3)cc2)c1,0.94%,-0.91%,-0.55%
COc1ccc(NC(=O)/C=C/c2ccc(-c3ccccc3)cc2)cc1N1CCN(C)CC1,2.62%,3.25%,0.83%
Cc1cccc2nc(-c3ccc(-c4ccc(CN5CCCCC5)cc4)cc3)[nH]c12,19.2%,18.6%,10.2%
CC(C)CCn1c(Sc2ccc(C#N)c([N+](=O)[O-])c2)nnc1-c1ccc(N(C)C)cc1,0.76%,0.92%,0.35%

SMILES,inhibition [1],inhibition [2],inhibition [3]
O=c1cc(NCCNCc2cccc(-c3ccccc3)c2)[nH]c2ccccc12,4.41%,-0.15%,1.64%
CCN1CCN(Cc2ccc(-c3ccc(NS(=O)(=O)c4cccc5cccnc45)cc3)cc2)CC1,20.6%,14%,9.92%
CN(C)S(=O)(=O)c1ccc(N2C(=O)C3C(C2=O)C2(c4ccccc4)C(=O)C3(c3ccccc3)C(c3ccccc3)=C2c2ccccc2)cc1 (stereo unspecified),-0.75%,-2.18%,-2.57%
Cc1nc(-c2ccc(-c3ccc(C(=O)Nc4ccc(Cl)c(N5CCN(C)CC5)c4)cc3)c(C)c2)no1,8.11%,7.83%,8.29%
COc1cc2nc(NCCc3ccccc3)nc(N(C)Cc3ccccc3)c2cc1OC,5.11%,5.4%,2.95%
CCCCNc1cc(C)nc(NCc2ccccc2)n1,22.1%,16.4%,5.11%
CCNC[C@H]1CCCN1CCOc1ccc(-n2cnc3cc(-c4ccc(Cl)cc4)sc3c2=O)cc1OC,-0.44%,-1.99%,-2.28%
CC(=O)Nc1cccc(C(=O)Nc2cccc(-c3ccc(-c4nc5cc(C(F)(F)F)ccc5[nH]4)s3)c2)c1,0.34%,0.52%,0.89%
CN(C)CCC(O)(c1ccc(Br)cc1)c1cccnc1 (stereo unspecified),3.13%,2.98%,0.51%
O=S(=O)(c1ccc(OCc2ccc(Cl)cc2)cc1)c1cc2c(c(-c3ccc(F)cc3)c1)CCN(CC1CC1)CC2,2.2%,0.41%,-0.48%
Cc1cccc2nc(-c3cccc(-c4ccc(NC(=O)Nc5ccc(Cl)cc5)cc4)c3)[nH]c12,4.43%,5.13%,-3.06%
CCCNC(=O)C1Cc2cc(OC)c(OC)cc2C2(N1)C(=O)N(Cc1cccc(OC)c1)c1ccccc12 (stereo unspecified),-1.15%,0.36%,-0.47%
CN(Cc1ccccc1)C(=O)c1nn(CCCN2CCC(N3CCCC3)CC2)cc1-c1ccc(Cl)c(Cl)c1,27.6%,13.7%,1.65%
CCN(CC)Cc1cccc(-c2cc3c(-c4ccc(C(=O)O)c(C(C)C)c4)ccnc3[nH]2)c1OC,12%,8.43%,7.3%
CC(C)CCNCc1c(O)ccc2ccccc12,-2.54%,-0.86%,3.37%
O=C(Nc1cccc(-c2nn3ncccc3c2-c2ccnc(Nc3cccnc3)n2)c1)c1c(F)cccc1F,1.51%,3.78%,2.21%
COc1cc2nc(N3CCC(CNC(=O)c4ccc(OC(F)(F)F)cc4)CC3)nc(N)c2cc1OC,-0.03%,0.04%,0.16%
COc1ccccc1C1CCN(C2CCC(NC(=O)c3cc4ccccc4[nH]3)CC2)CC1 (stereo unspecified),-0.02%,-0.24%,2.29%
CC(C)(C)NCc1cc(Nc2ccnc3cc(Cl)ccc23)ccc1F,7.77%,8.36%,9.71%
O=C(NCc1cccc(CN2CCOCC2)c1)c1cc(Br)cc(N2CCN(c3ccncc3)CC2)c1,0.32%,0.81%,0.57%
Cc1cc(NCCC(=O)NCCOc2ccccc2)nc(Nc2ccccc2)n1,5.24%,4.64%,0.05%
O=C(/C=C/C=C/c1ccccc1)NCCCCCN1CCC(c2c[nH]c3ccccc23)CC1,3.2%,4.23%,1.69%
COc1ccc(Nc2nc(N/N=C/c3cc(Br)ccc3O)nc(Nc3ccc([N+](=O)[O-])cc3)n2)cc1,0.02%,-2.54%,1.51%
O=C(/C=C/c1ccc(Cl)c(Cl)c1)N1CCC(C(O)CN2CCC(c3c[nH]c4ccccc34)CC2)CC1 (stereo unspecified),2.18%,1.82%,0.09%
COc1ccc(C)c(Nc2ccnc(Nc3cccc(-c4nc5ccccc5[nH]4)c3)n2)c1,3.82%,1.79%,2.68%
COc1ccc2ncc(F)c(CCN3CC(O)C(CNCc4ccc(F)cc4)C3)c2n1 (stereo unspecified),3.37%,3.9%,2.68%
